DT40 TDP1 CPT: qHTS for Inhibitors of human tyrosyl-DNA phosphodiesterase 1 (TDP1): qHTS in cells in presence of CPT | chicken DT40 Tdp1-/-;hTDP1 cells + 20 nM CPT, ATP luminescence, 48 h | Potency, µM (doses to about 46.2 µM), actives largely listed as inhibitors | 420,000 tested, 12% active | AID 686979, 2013; further: nearly all actives have a fitted effect of over 55% in size
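Chicken DT40 Tdp1-/- cells complemented with human TDP1, 400 cells/well, exposed to compounds plus 20 nM camptothecin for at least 48 h at 37 C; viability read as ATP content by CellTiter-Glo luminescence.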
HT1080 IDH1KD tx: qHTS for induction of synthetic lethality in tumor cells producing 2HG: qHTS for the HT-1080-IDH1KD cell line; HT-1080 IDH1 knockdown viability, ATP luminescence, 48 h; Potency, µM (series often up to 46.1 µM), hits mostly cytotoxic; 360,000 tested, 2% active; AID 686971, 2013
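Knockdown cells (IDH1KD HT-1080) received compounds 2 h after plating at 750 cells/well and were kept 48 h at 37 °C in 5% FBS RPMI. A CellTiter-Glo luminescence read gave % activity for curve fitting.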
HT1080NT lethal: qHTS for induction of synthetic lethality in tumor cells producing 2HG: qHTS for the HT-1080-NT fibrosarcoma cell line; HT-1080-NT fibrosarcoma viability, CellTiter-Glo ATP luminescence, 48 h; 360,000 tested, 1.6% active; Potency, µM (highest dose often 46.1 µM), usual class: cytotoxic;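 further: NT is the 2HG producing partner of a matched IDH1 knockdown line; nearly all actives have a fitted effect of over 55% in size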
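HT-1080-NT; 750 cells/well; 5% FBS RPMI; 48 h compound, 37 degrees C; CellTiter-Glo luminescence; curve fitting and curve-class assignment.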
IL1B secr inh: qHTS for Inhibitors of Inflammasome Signaling: IL-1-beta AlphaLISA Primary Screen; activity change, % at 57.5 µM; 360,000 tested, 4.7% active; THP-1 LPS/ATP IL-1B secretion, AlphaLISA, 16 h; stronger effect = lower value; in the data active means activity change below about -50%; inconclusive means mostly about -30% to -49%
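Secreted IL-1B measured by AlphaLISA bead assay after 16 h compound exposure of THP-1 cells; compounds (final up to 57.5 uM) added 1 h before LPS (250 ng/mL) and ATP (1.25 mM) stimulation; lower signal means less secretion.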
TDP1 cell noCPT: qHTS for Inhibitors of human tyrosyl-DNA phosphodiesterase 1 (TDP1): qHTS in cells in absence of CPT | DT40 Tdp1-/- hTDP1 cells, no CPT, ATP luminescence, 48 h | 420,000 tested, 15% active | Potency, µM (highest dose often 46.2 µM), hits mostly inhibitors; further: nearly all actives have a fitted effect of over 55% in size
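Compound effects on proliferation are scored in DT40 Tdp1-/-;hTDP1 cells in the absence of CPT. ATP levels (CellTiter-Glo luminescence) are recorded after a ≥48 hr, 37 °C incubation.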
12-LOX inh: Primary qHTS assay for inhibitors of human arachidonate 12S-lipoxygenase (ALOX12): Round 2; AID 1671190, 2021; Potency, µM (top dose mostly 108 µM), most hits filed as inhibitors; 580,000 tested, 1.1% active; purified 12hLO, xylenol orange hydroperoxide absorbance; Polyunsaturated fatty acid lipoxygenase ALOX12 (Homo sapiens), P18054
Target sequence (P18054 whole entry, looked up): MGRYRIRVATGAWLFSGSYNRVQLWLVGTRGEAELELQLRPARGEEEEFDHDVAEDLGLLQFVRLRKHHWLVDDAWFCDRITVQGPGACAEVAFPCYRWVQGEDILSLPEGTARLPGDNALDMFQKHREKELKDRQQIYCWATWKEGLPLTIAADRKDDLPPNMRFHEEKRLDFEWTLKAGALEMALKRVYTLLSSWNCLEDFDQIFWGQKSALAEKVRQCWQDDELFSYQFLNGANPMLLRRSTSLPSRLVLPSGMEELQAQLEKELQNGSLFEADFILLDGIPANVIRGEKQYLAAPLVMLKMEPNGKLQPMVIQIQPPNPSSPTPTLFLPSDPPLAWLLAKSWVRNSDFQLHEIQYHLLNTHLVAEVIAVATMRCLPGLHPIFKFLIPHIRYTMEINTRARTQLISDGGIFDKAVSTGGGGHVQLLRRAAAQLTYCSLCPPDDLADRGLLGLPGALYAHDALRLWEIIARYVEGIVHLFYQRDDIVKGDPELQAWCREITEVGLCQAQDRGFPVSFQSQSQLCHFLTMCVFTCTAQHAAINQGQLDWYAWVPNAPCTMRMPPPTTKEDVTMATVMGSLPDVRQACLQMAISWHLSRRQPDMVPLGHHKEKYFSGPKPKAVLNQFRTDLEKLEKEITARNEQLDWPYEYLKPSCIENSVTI
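Purified human 12hLO at 150 nM in 25 mM Hepes, 0.01% Triton X-100, pH 7.0, preincubated 15 min at room temperature with compound. Reaction started with 40 uM arachidonic acid, 30 min at room temperature. Hydroperoxide measured by Fe-xylenol orange, 573/405 nm absorbance ratio.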
Of the large screens only hits and unclear results are named; the others gave an inactive call. Shown is part of a subset that was picked to be rich in hits. Unless noted, the call rests on the fitted dose curve; in most records, active means well fitted curve in the direction sought with a large enough effect; inconclusive means small, poorly fitted or top-dose-only effect, or another doubt; inactive means no such curve, though single readings can be large; an effect the other way counts as inactive or inconclusive.

Cc1ccc(NC(=O)C2CCN(S(=O)(=O)c3ccc(N4CCCC4=O)cc3)CC2)cc1Cl	DT40 TDP1 CPT 5.8µM, HT1080 IDH1KD tx inconclusive, HT1080NT lethal inconclusive, TDP1 cell noCPT 4.11µM
O=C(C1=C(OC(=O)c2ccco2)c2ccccc2S(=O)(=O)N1Cc1ccccc1)c1ccccc1	none (no result: DT40 TDP1 CPT, HT1080 IDH1KD tx, HT1080NT lethal, IL1B secr inh, TDP1 cell noCPT)
CC(C)C(OC(=O)c1cccs1)C(=O)NCc1ccco1 (stereo not given)	DT40 TDP1 CPT inconclusive, TDP1 cell noCPT inconclusive, 12-LOX inh inconclusive
O=C1NC(Cc2ccc(O)cc2)c2nc3cc(F)ccc3c(=O)n2-c2cc(Cl)ccc21 (stereo not given)	none (no result: DT40 TDP1 CPT, HT1080 IDH1KD tx, HT1080NT lethal, IL1B secr inh, TDP1 cell noCPT)
COC(=O)[C@@]1(Sc2ccc(OC)cc2)CC(=O)N(c2ccc(OC(C)C)cc2CO)[C@@H]1c1ccc(OC(C)C)c(OC)c1	none (no result: DT40 TDP1 CPT, HT1080 IDH1KD tx, HT1080NT lethal, IL1B secr inh, TDP1 cell noCPT)
O=C(Nc1nc(-c2cccs2)cs1)c1ccc([N+](=O)[O-])o1	DT40 TDP1 CPT inconclusive, HT1080 IDH1KD tx inconclusive, HT1080NT lethal inconclusive, IL1B secr inh -90, TDP1 cell noCPT 21µM, 12-LOX inh inconclusive
NC(=O)N=Nc1c(O)n(Cc2ccccc2)c2ccc(Br)cc12	none
Cc1ccccc1OCC(O)CN(Cc1ccccc1O)C1CCCCC1 (stereo not given)	DT40 TDP1 CPT 16.4µM, HT1080 IDH1KD tx inconclusive, HT1080NT lethal inconclusive, IL1B secr inh -66.0, TDP1 cell noCPT 13µM
Cc1nnc(NCc2ccc(F)cc2)c2c1nnn2Cc1ccccc1Cl	DT40 TDP1 CPT 2.9µM, TDP1 cell noCPT 2.3µM (no result: HT1080 IDH1KD tx, HT1080NT lethal, IL1B secr inh)
CN(C)C[C@@H]1CN(c2ncccn2)C[C@H]1NS(=O)(=O)c1ccc(Cl)cc1	none (no result: DT40 TDP1 CPT, HT1080 IDH1KD tx, HT1080NT lethal, IL1B secr inh, TDP1 cell noCPT)
COc1ccc(-c2noc(-c3cc(-c4ccc(F)cc4)n[nH]3)n2)cc1	DT40 TDP1 CPT 6.5µM, TDP1 cell noCPT inconclusive (no result: HT1080 IDH1KD tx, HT1080NT lethal, IL1B secr inh)
Cc1onc(-c2ccccc2)c1C(=O)NC(=S)NNC(=O)c1ccc(O)cc1O	DT40 TDP1 CPT 4.1µM, HT1080NT lethal inconclusive, TDP1 cell noCPT 4.6µM, 12-LOX inh inconclusive
COc1ccccc1-n1cc(-c2ccc(C)cc2)[nH]c1=S	DT40 TDP1 CPT 3.7µM, HT1080 IDH1KD tx inconclusive, HT1080NT lethal 10µM, TDP1 cell noCPT 4.1µM, 12-LOX inh inconclusive
O=C(CN1C(=O)S/C(=C\c2ccc(O)cc2)C1=O)c1ccccc1	DT40 TDP1 CPT inconclusive, HT1080 IDH1KD tx inconclusive, HT1080NT lethal inconclusive, IL1B secr inh -77, TDP1 cell noCPT inconclusive
Cc1ccc2c(CN(C)CCOc3ccc(F)cc3)cc(=O)oc2c1	none (no result: DT40 TDP1 CPT, HT1080 IDH1KD tx, HT1080NT lethal, IL1B secr inh, TDP1 cell noCPT)
O=C(Nc1cccc(C(F)(F)F)c1)N[C@H]1CO[C@H]2[C@@H]1OC[C@@H]2n1cc(CC2CCCCC2)nn1	none (no result: DT40 TDP1 CPT, HT1080 IDH1KD tx, HT1080NT lethal, IL1B secr inh, TDP1 cell noCPT)
c1ccc2[nH]c(CN3CCN(c4ncnc5c4oc4ccccc45)CC3)nc2c1	DT40 TDP1 CPT 23µM, HT1080NT lethal inconclusive, IL1B secr inh inconclusive, TDP1 cell noCPT 23µM
CCOc1ccc(CCNC(=O)CS(=O)(=O)Cc2nc(-c3ccccc3Cl)oc2C)cc1	none (no result: DT40 TDP1 CPT, HT1080 IDH1KD tx, HT1080NT lethal, IL1B secr inh, TDP1 cell noCPT)
Cc1cc(C)nc(Nc2n[nH]c(COc3cccc4ccccc34)n2)n1	DT40 TDP1 CPT 2.9µM, TDP1 cell noCPT 3.3µM
Clc1cccc[n+]1CCc1ccccc1	none (no result: HT1080 IDH1KD tx, HT1080NT lethal, IL1B secr inh, 12-LOX inh)
CSC(N)=NCCCC(N)C(=O)O (stereo not given)	none (no result: HT1080 IDH1KD tx, HT1080NT lethal, IL1B secr inh, 12-LOX inh)
COc1cc(OC)c(C(=O)Nc2ccncc2)cc1OC	IL1B secr inh -60
Cc1ccc(NC(=S)N(Cc2ccc(Br)cc2)Cc2ccc(C(=O)O)cc2)cc1C	TDP1 cell noCPT inconclusive, 12-LOX inh 40µM
COc1ccc(OC)c(-c2csc(NC(=O)c3ccc4c(c3)OCO4)n2)c1	DT40 TDP1 CPT inconclusive, TDP1 cell noCPT 15µM
